About 2,000 (36%) of roughly 5,500 compounds were called active. Another 18% or so got no clear call; they are omitted. No stated cut-off is given here; in the data, active means normalized growth mostly below about 0.91 (no sharp cut-off); inconclusive means no clear call, values can overlap the other calls; inactive means mostly above about 0.92. The list shows a part of the results.
Test: chemical genetic growth profiling, strain panel (AID 1159580);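 further: tested at 20 µM; growth read once vehicle control cultures reached saturation at 30 °C; 1 = growth at the plate median or of vehicle wells; lower values mean less growth of the strain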
Conditions: growth OD

Measured: normalized growth

COc1ccc2c(c1O)OCC1c3cc4c(cc3OC21)OCO4 (stereo unspecified)
active: S. cerevisiae deletion strains, locus YNL307C, strain MCK1, active compounds read low 0.904
inactive: S. cerevisiae deletion strains, locus YAL013W, strain DEP1, active compounds read low 0.991 | S. cerevisiae deletion strains, locus YBR021W, strain FUR4, active compounds read low 0.964 | S. cerevisiae deletion strains, locus YBR229C, strain ROT2, active compounds read low 0.96 | S. cerevisiae deletion strains, locus YCL029C, strain bik1, active compounds read low 1 | S. cerevisiae deletion strains, locus YDL035C, strain GPR1, active compounds read low 0.935 | S. cerevisiae deletion strains, locus YDL074C, strain BRE1, active compounds read low 0.882 | S. cerevisiae deletion strains, locus YDL101C, strain DUN1, active compounds read low 0.953 | S. cerevisiae deletion strains, locus YDL134C, strain PPH21, active compounds read low 0.986 | S. cerevisiae deletion strains, locus YDL185W, strain tfp1, active compounds read low 0.957 | S. cerevisiae deletion strains, locus YDL192W, strain arf1, active compounds read low 0.986 | S. cerevisiae deletion strains, locus YDR101C, strain arx1, active compounds read low 0.986 | S. cerevisiae deletion strains, locus YDR150W, strain NUM1, active compounds read low 0.983 | S. cerevisiae deletion strains, locus YDR162C, strain NBP2, active compounds read low 0.88 | S. cerevisiae deletion strains, locus YDR318W, strain mcm21, active compounds read low 0.979 | S. cerevisiae deletion strains, locus YDR388W, active compounds read low 1 | S. cerevisiae deletion strains, locus YDR502C, strain sam2, active compounds read low 0.952 | S. cerevisiae deletion strains, locus YEL061C, strain CIN8, active compounds read low 0.987 | S. cerevisiae deletion strains, locus YER110C, active compounds read low 0.994 | S. cerevisiae deletion strains, locus YER155C, strain BEM2, active compounds read low 1 | S. cerevisiae deletion strains, locus YER167W, strain BCK2, active compounds read low 1 | S. cerevisiae deletion strains, locus YGL078C, strain dbp3, active compounds read low 0.983 | S. cerevisiae deletion strains, locus YGL086W, strain mad1, active compounds read low 0.996 | S. cerevisiae deletion strains, locus YGL248W, strain PDE1, active compounds read low 0.974 | S. cerevisiae deletion strains, locus YGR078C, strain PAC10, active compounds read low 0.909 | S. cerevisiae deletion strains, locus YGR135W, strain pre9, active compounds read low 0.958 | S. cerevisiae deletion strains, locus YGR229C, strain SMI1, active compounds read low 0.909 | S. cerevisiae deletion strains, locus YGR252W, strain gcn5, active compounds read low 0.857 | S. cerevisiae deletion strains, locus YHR030C, strain SLT2, active compounds read low 1 | S. cerevisiae deletion strains, locus YHR079C, strain IRE1 (second series), active compounds read low 0.982 | S. cerevisiae deletion strains, locus YHR094C, strain hxt1, active compounds read low 1 | S. cerevisiae deletion strains, locus YHR129C, strain ARP1, active compounds read low 0.988 | S. cerevisiae deletion strains, locus YHR200W, strain rpn10, active compounds read low 0.998 | S. cerevisiae deletion strains, locus YIL066C, strain RNR3, active compounds read low 0.974 | S. cerevisiae deletion strains, locus YIL073C, strain SPO22, active compounds read low 1.01 | S. cerevisiae deletion strains, locus YIL125W, strain kgd1, active compounds read low 0.99 | S. cerevisiae deletion strains, locus YIR030C, strain dcg1, active compounds read low 0.986 | S. cerevisiae deletion strains, locus YJL095W, strain BCK1, active compounds read low 0.924 | S. cerevisiae deletion strains, locus YJL134W, strain LCB3, active compounds read low 0.998 | S. cerevisiae deletion strains, locus YJL168C, strain set2, active compounds read low 0.987 | S. cerevisiae deletion strains, locus YJL187C, strain SWE1 (second series), active compounds read low 0.939 | S. cerevisiae deletion strains, locus YJR043C, strain POL32, active compounds read low 0.987 | S. cerevisiae deletion strains, locus YJR075W, strain HOC1, active compounds read low 0.939 | S. cerevisiae deletion strains, locus YKL009W, strain mrt4, active compounds read low 0.92 | S. cerevisiae deletion strains, locus YKL068W, active compounds read low 0.998 | S. cerevisiae deletion strains, locus YKL085W, strain MDH1 (second series), active compounds read low 1.01 | S. cerevisiae deletion strains, locus YKL085W, strain MDH1, active compounds read low 1.01 | S. cerevisiae deletion strains, locus YKL190W, strain CNB1, active compounds read low 0.979 | S. cerevisiae deletion strains, locus YKR001C, strain vps1, active compounds read low 0.963 | S. cerevisiae deletion strains, locus YLR039C, strain RIC1, active compounds read low 0.846 | S. cerevisiae deletion strains, locus YLR058C, strain SHM2, active compounds read low 0.971 | S. cerevisiae deletion strains, locus YLR102C, strain apc9, active compounds read low 0.983 | S. cerevisiae deletion strains, locus YLR262C, strain YPT6, active compounds read low 0.851 | S. cerevisiae deletion strains, locus YLR268W, strain sec22, active compounds read low 0.938 | S. cerevisiae deletion strains, locus YLR330W, strain CHS5, active compounds read low 0.991 | S. cerevisiae deletion strains, locus YLR342W, strain FKS1 (second series), active compounds read low 0.946 | S. cerevisiae deletion strains, locus YLR371W, strain rom2, active compounds read low 1 | S. cerevisiae deletion strains, locus YLR418C, strain cdc73, active compounds read low 0.903 | S. cerevisiae deletion strains, locus YML016C, strain PPZ1, active compounds read low 0.992 | S. cerevisiae deletion strains, locus YML032C, strain rad52, active compounds read low 0.987 | S. cerevisiae deletion strains, locus YML124C, strain tub3, active compounds read low 1.01 | S. cerevisiae deletion strains, locus YMR078C, strain ctf18, active compounds read low 0.988 | S. cerevisiae deletion strains, locus YMR223W, strain ubp8, active compounds read low 0.976 | S. cerevisiae deletion strains, locus YMR263W, strain SAP30, active compounds read low 0.929 | S. cerevisiae deletion strains, locus YMR307W, strain GAS1, active compounds read low 1.04 | S. cerevisiae deletion strains, locus YNL067W, strain RPL9B, active compounds read low 0.929 | S. cerevisiae deletion strains, locus YNL128W, strain TEP1, active compounds read low 0.929 | S. cerevisiae deletion strains, locus YNL153C, strain GIM3, active compounds read low 0.936 | S. cerevisiae deletion strains, locus YNL233W, strain BNI4, active compounds read low 0.971 | S. cerevisiae deletion strains, locus YNL250W, strain rad50, active compounds read low 0.994 | S. cerevisiae deletion strains, locus YNL271C, strain bni1, active compounds read low 0.98 | S. cerevisiae deletion strains, locus YNL298W, strain CLA4, active compounds read low 0.958 | S. cerevisiae deletion strains, locus YNL322C, strain KRE1, active compounds read low 0.981 | S. cerevisiae deletion strains, locus YNR052C, strain pop2, active compounds read low 0.987 | S. cerevisiae deletion strains, locus YOL006C, strain TOP1, active compounds read low 0.783 | S. cerevisiae deletion strains, locus YOL012C, strain htz1 1.07 | S. cerevisiae deletion strains, locus YOL147C, strain pex11, active compounds read low 1 | S. cerevisiae deletion strains, locus YOR061W, strain CKA2, active compounds read low 0.969 | S. cerevisiae deletion strains, locus YOR069W, strain VPS5, active compounds read low 1 | S. cerevisiae deletion strains, locus YOR136W, strain idh2, active compounds read low 0.999 | S. cerevisiae deletion strains, locus YOR144C, strain elg1, active compounds read low 0.994 | S. cerevisiae deletion strains, locus YOR184W, strain ser1, active compounds read low 0.907 | S. cerevisiae deletion strains, locus YOR316C, strain cot1, active compounds read low 0.988 | S. cerevisiae deletion strains, locus YPL055C, strain LGE1, active compounds read low 0.883 | S. cerevisiae deletion strains, locus YPL241C, strain CIN2, active compounds read low 0.99 | S. cerevisiae deletion strains, locus YPR119W, strain clb2, active compounds read low 0.999 | S. cerevisiae deletion strains, locus YPR141C, strain kar3, active compounds read low 0.997 | S. cerevisiae deletion strains, locus YPR163C, strain tif3, active compounds read low 0.964 | S. cerevisiae deletion strains, locus YPR167C, strain met16, active compounds read low 0.984 | S. cerevisiae deletion strains, strain wtn01, active compounds read low 0.946 | S. cerevisiae strains, strain wild type, active compounds read low 0.994

Source: PubChem BioAssay AID1159580 (chemical genetic matrix, 2015)
